# The list is not random: actives were taken first. Their share in the collection is about 13%.
# HCV inh: qHTS Assay for Inhibitors of Hepatitis C Virus (HCV) | Huh7.5.1 HCVcc-Cre infection, luciferase reporter, 44 h | Potency, µM (series often up to 41.8 µM), for inactives: at the top dose activity change, negative = inhibition, usual class: inhibitors | 3.4% of 340,000 active; further: potency means the concentration at half of the fitted maximal effect
#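 Cells seeded at 1,000/well and cultured 4 h, then compounds added followed by HCVcc-Cre virus (~0.5 moi). After 44 h further culture, luciferase substrate was added, plates held 15 min at room temperature, and luminescence read for 15 sec.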
# Pf growth 48h: Primary qHTS for delayed death inhibitors of the malarial parasite plastid, 48 hour incubation. P. falciparum luciferase growth in erythrocytes, 48 h. Potency, µM (top dose mostly 28.7 µM), inactives show at the top dose activity change, negative = inhibition, actives largely listed as inhibitors. 5.9% of 310,000 active; further: potency means the concentration at half of the fitted maximal effect
#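 Cell-based growth assay: transgenic P. falciparum expressing firefly luciferase, cultured in red cells within RPMI 1640 containing 0.5% w/v Albumax, 24 mM bicarbonate and gentamycin. A drop in luciferase activity indicates inhibition.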
# HCMV antiviral: qHTS Assay for inhibitors of the human cytomegalovirus (HCMV) | activity change, negative = inhibition, % at 57.5 µM | 4.5% of 410,000 active | AID 1259415, 2018 | HFF cells, HCMV-luciferase reporter, 72 h; hits give low values; in the data active means activity change below about -60%; inconclusive means no clear call, values can overlap the other calls; inactive means above about -39%
#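 Two-dose cell screen: HFF monolayers treated with compounds and infected with luciferase-expressing HCMV at 1 PFU/cell, 72 h at 37C, then lysed for luciferase measurement.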
# Pf growth 96h: Primary qHTS for delayed death inhibitors of the malarial parasite plastid, 96 hour incubation | P. falciparum luciferase reporter growth, 96 h | Potency, µM (top dose mostly 28.7 µM), for the others: at the highest dose activity change, negative = inhibition, actives largely listed as inhibitors | 6.9% of 320,000 active | AID 504834, 2011; further: potency means the concentration at half of the fitted maximal effect
#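 Two parasite generations (96 h, 37 C, 5% CO2) of compound exposure in infected erythrocytes (0.05% parasitemia, 2% hematocrit). Luciferase-reporter P. falciparum; decreased luminescence indicates inhibited growth, aimed at apicoplast-acting delayed death.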
# * = called active by the depositor; ? = inconclusive; nt = not tested or not shown; [ ] = another dose, or the depositor's remark. Unless noted, the call rests on the fitted dose curve; in most records, active means well fitted inhibition curve with a large enough effect; inconclusive means small, poorly fitted or top-dose-only effect, or another doubt; inactive means no such curve, though single readings can be large or run the other way. On the % scale 0 is the no-effect control and ±100 the full control effect.
SMILES,HCV inh,Pf growth 48h,HCMV antiviral,Pf growth 96h
O=C(NCC1CCCCC1)c1ccc(F)c(S(=O)(=O)N2CCOCC2)c1,8.0%,?,-28.1,7.38µM*
CCNc1c([N+](=O)[O-])c(=O)n(CC)c2ccccc12,4.0%,-1.0%,-17.2,10.3%
CC(C)CCC[C@@H](C)[C@H]1CC[C@H]2[C@@H]3CC[C@@H]4C[C@H](O)CC[C@]4(C)[C@H]3CC[C@]12C,nt,-3.6%,nt,-16.7%
CC(=C/c1ccccc1)/C=N/NC(=O)c1ccc2nc[nH]c2c1,-13.7%,37.6%,?,?
CN1CCN(S(=O)(=O)c2ccc(C(=O)Nc3ccccc3)cc2)CC1,18.0%,nt,18.5,-28.1%
Cn1cccc1C(=O)OCC(=O)N1CCc2ccccc21,3.5%,nt,17.5,nt
CC1Cc2ccccc2N1C(=O)C1CCN(S(=O)(=O)c2cccs2)CC1 (configuration not stated),15.3%,-26.8%,?,0.928µM*
COc1cc(/C=C/C(=O)/C=C(O)/C=C/c2ccc(O)c(OC)c2)ccc1O,?,?,-67.4*,?
CCCn1c2ccccc2c2cnn(CC(=O)NCCCN3CCCC(C)C3)c(=O)c21 (configuration not stated),?,-13.3%,-65.5*,14.7µM*
COC(=O)C1=C(C)N(C(C)C)C(=O)C1(NC(=O)c1ccc(C(C)(C)C)cc1)C(F)(F)F (configuration not stated),nt,nt,5.8,nt
COC(=O)c1ccc(Nc2nc(-c3ccncc3)nc3ccccc23)cc1,-12.2%,5.9%,-1.3,-1.4%
CC1Oc2ccccc2N(CC(=O)NCCCN2CCOCC2)C1=O (configuration not stated),6.8%,33.7%,15.5,21.0%
CCn1nc(C)c2c(-c3ccccc3)cc(=O)n(C(C)C(=O)NCCc3ccccc3)c21 (configuration not stated),nt,nt,-17.7,nt
COc1cc(CCC(=O)N2CCN(S(=O)(=O)c3ccc(C)c(C)c3)CC2)cc(OC)c1OC,?,?,57.9,4.65µM*
COc1ccc(N=C2SC(C(=O)Nc3ccc(C(=O)O)cc3)CC(=O)N2Cc2cccs2)cc1 (configuration not stated),22.1%,?,?,7.38µM*
CCC1(C)Cc2c(sc3nc(NN)n(C)c(=O)c23)CO1 (configuration not stated),-14.9%,nt,71.2,?
COc1ccc2ccc(OCC(=O)Nc3cc(C)on3)cc2c1,0.0%,11.7µM*,-27.5,?
CCCCC(CC)CNC(=O)c1ccc(Cn2c(=O)[nH]c3cc(OC)c(OC)cc3c2=O)cc1 (configuration not stated),nt,nt,-2.7,nt
Cc1cc(OCC(=O)OCC(=O)N2CCCCC2)ccc1Cl,nt,nt,11.9,nt
Cc1ccc(C2C3CN(C(C)C)CC=C3C(C#N)=C(N)C2(C#N)C#N)cc1 (configuration not stated),-8.7%,8.28µM*,-20.6,-0.5%
COc1ccc(-c2cc(C(=O)NC(C)c3ccccc3)c3cc(C(C)C)ccc3n2)cc1 (configuration not stated),nt,nt,3.0,nt
CCOc1nc(-c2ccc(C)cc2)ccc1-c1noc(-c2ccccc2F)n1,nt,nt,-0.5,nt
COCCn1c(SCC(=O)c2ccccc2)nc2cc(C(=O)NC3CCCC3)ccc2c1=O,nt,nt,9.5,nt
C/C(=N\NC1=NCCN1)c1ccc(Cl)cc1,1.7%,?,5.1,2.33µM*
CCc1nc(SCC(=O)Nc2ccccc2OC)c2c(C)c(C)sc2n1,?,13.1µM*,-36.7,8.4%
SMILES,HCV inh,Pf growth 48h,HCMV antiviral,Pf growth 96h
Cc1ccc(-c2cc(NC(=O)C(C)Oc3ccccc3F)on2)cc1 (configuration not stated),nt,nt,34.6,nt
CCOc1ccc(Br)cc1S(=O)(=O)N1CC(C)OC(C)C1 (configuration not stated),-18.8%,-4.2%,30.6,nt
C=CCc1cccc(/C=N/NC(=O)c2ccccc2OC)c1O,?,?,-97.4*,?
Cc1cccc(C)c1NC(=O)Cn1cnc2c(=O)n(C)c(=O)n(C)c21,-2.8%,6.0%,56.0,25.7%
CCCCc1nc2ccccc2c(=O)n1NC(=O)c1c(O)c2c(n(CC(C)C)c1=O)CCCC2,-2.1%,?,-79.1*,?
Cc1ccsc1CN(C)CC(=O)Nc1ccc([N+](=O)[O-])cc1Cl,12.6µM*,-12.4%,?,-4.0%
Cc1c(C(=O)N(Cc2cccc(Br)c2)C2CCS(=O)(=O)C2)oc2ccc(F)cc12 (configuration not stated),?,?,28.3,13.1µM*
COc1ccccc1NC(=O)CC1CCCC1,-2.9%,10.0%,25.8,13.1%
Oc1ccc(C[C@@H]2CNCCN2CCc2cccc3ccccc23)cc1,?,13.1µM*,13.5,?
OC(C[n+]1ccccc1)c1ccccc1 (configuration not stated),2.4%,?,30.2,0.657µM*
CCn1c(SCC(=O)Nc2nc3ccc(C)cc3s2)nc2c(c1=O)SC(C)C2 (configuration not stated),7.94µM*,-57.9%,nt,?
CCCN(CC(=O)Nc1ccccc1OC)C(=O)CSc1ccc(Br)cc1C,10µM*,?,2.5,-28.8%
Fc1ccc(/C=N/Nc2nnnn2-c2ccccc2)cc1,2.3%,4.7%,-24.0,8.28µM*
CN(c1ccc(F)cc1)S(=O)(=O)c1ccc(Cl)c(C(=O)Nc2ccncc2)c1,?,?,-65.3*,?
COc1ccc(-c2cc(C(=O)N/N=C/c3ccc(OC)c(COCC(F)(F)C(F)F)c3)c3ccccc3n2)c(OC)c1,?,1.47µM*,8.3,6.57µM*
Cc1ccc(CN2c3ccccc3-c3nc(SCC(=O)Nc4c(C)cc(C)cc4C)ncc3S2(=O)=O)cc1,nt,nt,11.3,nt
Cc1csc(N(C(=O)c2cccc(S(=O)(=O)N(C)C)c2)c2ccccc2)n1,12.0%,-16.8%,-2.6,8.28µM*
CCOc1ccccc1C1CC(=O)NC(SCC)=C1C#N (configuration not stated),-17.8%,-10.3%,12.4,nt
c1ccc(-c2c(-c3ccccc3)n(Cc3ccco3)c3ncnc(NCCCn4ccnc4)c23)cc1,?,nt,nt,2.08µM*
CCCC(=O)NC(c1ccccc1Cl)c1ccc2cccnc2c1O (configuration not stated),2µM*,?,-97.3*,?
CCOC(=O)C1=C(C)NC(SCC(=O)O)=C(C#N)C1c1ccco1 (configuration not stated),12.6%,16.3%,28.0,3.5%
COC(=O)[C@]12C[C@H](CC(=O)NCc3cccs3)C(=O)N(Cc3ccc4c(c3)OCO4)C1=C[C@H](COCc1ccccc1)O[C@@H]2C,nt,nt,-21.7,nt
COc1ccc(-n2c(=S)[nH]c3ccccc3c2=S)cc1,-0.6%,?,-64.2*,31.3%
Cn1c(CN2CCCCC2)nc2cc(NC(=O)c3ccc(Cl)cc3)ccc21,3.98µM*,?,-67.4*,-6.7%
CCCCCCCCN1C(=O)[C@@H](CC(=O)NCCCCc2ccccc2)C[C@@]2(C(=O)OC)C1=C[C@H](C(C)(C)C)O[C@@H]2C,nt,nt,-30.4,nt
SMILES,HCV inh,Pf growth 48h,HCMV antiviral,Pf growth 96h
CC(C)COc1ccc(C(=O)Nc2cc(-c3ccccc3)no2)cc1,nt,nt,42.4,nt
CC(OC(=O)C1=NN(c2ccccc2)C(=O)CC1)C(=O)NC1CCCCC1C (configuration not stated),13.3%,4.4%,-1.2,17.8%
COc1cccc(CN2CCC2(C)C(=O)Nc2cccc(Oc3ccccc3)c2)c1OC (configuration not stated),nt,nt,-60.8*,nt
C=CCn1c(C)nnc1SCC(=O)c1[nH]c(C)c(C(C)=O)c1C,-25.5%,?,51.0,?
CCOc1ccc(CN(CCc2ccc3c(c2)OCO3)Cc2cc(OC)cc(OC)c2)cc1,nt,nt,18.8,nt
O=C(c1ccc2nc[nH]c2c1)N1CCN(S(=O)(=O)c2cccc(Cl)c2)CC1,-22.1%,nt,26.6,nt

# Screening data (PubChem BioAssay)
